# Reference: PubChem BioAssay AID2158 (National Center for Advancing Translational Sciences (NCATS), 2009)
# Values joined by “and” are separate entries in the source; they are usually repeats but may differ in a detail not shown here. Identical values can stand only once. Results filed as inconclusive are left out. A number with no mark means an inactive call. Active and inactive are the calls of the source. Calls follow the shape of the dose curve; as a rule, active = well fitted inhibition curve with a large enough effect; inconclusive = small, poorly fitted or top-dose-only effect; inactive = no such curve, though single readings can be large or run the other way.
# Molecular target: Cruzipain (Trypanosoma cruzi) (UniProt P25779)
# Sequence (P25779 123-467 limits assumed): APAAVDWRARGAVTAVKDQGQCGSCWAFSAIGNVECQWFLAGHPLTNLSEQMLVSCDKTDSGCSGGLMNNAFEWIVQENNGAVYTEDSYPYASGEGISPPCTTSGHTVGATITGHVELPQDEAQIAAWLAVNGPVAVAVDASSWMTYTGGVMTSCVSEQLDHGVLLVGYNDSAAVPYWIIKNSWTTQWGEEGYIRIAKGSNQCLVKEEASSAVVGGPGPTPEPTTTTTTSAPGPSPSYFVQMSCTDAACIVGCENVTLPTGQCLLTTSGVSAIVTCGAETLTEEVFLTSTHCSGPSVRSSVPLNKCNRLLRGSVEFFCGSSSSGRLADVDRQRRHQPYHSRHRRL
# Experiment: Confirmation qHTS Assay for Inhibitors of Cruzain; also: nearly all actives have a fitted effect of over 40% in size;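 as to activity change, negative = inhibition: plate controls were uninhibited enzyme control for no effect and buffer wells lacking enzyme for full effect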
# Details: purified cruzain, Z-FR-AMC fluorescence, 0.01% Triton
# Method in brief: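 Purified cruzain, 1.5 nM, pre-incubated 15 min at room temperature with compound in 100 mM sodium acetate pH 5.5, 5 mM DTT, 0.01% Triton X-100. Then 2 uM Z-FR-AMC added; AMC fluorescence (ex 360/em 450 nm) increase over 60 s gave reaction progress.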
# Potency is read from the fitted curve at half-maximal effect.
SMILES,"activity change, negative = inhibition [%]",Potency
O=C(c1ccc(OCCN2CCCCC2)cc1)c1c(-c2ccc(O)cc2)sc2cc(O)ccc12,-21.2,–
Cc1ccccc1OCC(=O)NCC(=O)OCC(=O)c1ccc2c(c1)CCCC2,-3.79,–
Cn1nc(-c2cccnc2)nc2c(=O)n(C)c(=O)nc1-2,–,1.12 µM (active)
Cc1cc(NC(=O)Cc2cccs2)no1,-19.2,–
O=C(CNC(=O)c1cccc(Cl)c1)OC(C(=O)Nc1cc(C(F)(F)F)ccc1Cl)c1ccccc1 (centres undefined),–,12.6 µM (active)
COc1cccc(NC(=O)C(OC(=O)CNC(=O)c2ccccc2)c2ccccc2)c1 (centres undefined),–,12.6 µM (active)
O=C(CSc1nnc(-c2ccco2)c(-c2ccco2)n1)Nc1ccccc1,–,12.6 µM (active)
O=C(COC(=O)CNS(=O)(=O)c1ccc(F)c(F)c1F)Nc1ccc(OC(F)F)cc1,-11.4,–
O=C(Nc1ccc(-n2nncc2-c2ccccc2)cc1)c1ccccc1,-9.78,–
CCNc1nc(C#N)nc(N2CCOCC2)n1,–,10 µM (active)
Cc1ccc(CN(Cc2cc3cc(C)ccc3[nH]c2=O)Cc2nnnn2Cc2ccccc2)cc1,-18.6,–
CC(C)(C)Nc1nc(C#N)nc(Nc2ccccc2)n1,–,2.24 µM (active)
CC(C)(C)OC(=O)Cc1nnc(CNC(=O)c2ccccc2)s1,-0.719,–
CCN(c1ccccc1)c1nc(C#N)nc(N(CC)c2ccccc2)n1,–,5.01 µM (active)
CCN(CC)c1nc(C#N)nc(N(CC)CC)n1,–,17.8 µM (active) and 14.1 µM (active)
CCOC(=O)C(C(=O)OCC)N(C#N)c1nc(SC)nc(N(C)C)n1,–,5.01 µM (active)
O=C(NCc1nnc(-c2nc3ccccc3[nH]2)o1)C1CCCCC1,-3.39,–
N#Cc1nc(Nc2ccc(-c3ccccc3)cc2)nc(NC2CCCC2)n1,–,3.98 µM (active)
CCCNc1nc(C#N)nc(Nc2ccccc2)n1,–,0.794 µM (active)
CCCCNC(=O)Cn1c(SCc2ccccc2C)nc2ccncc21,-24.9,–

SMILES,"activity change, negative = inhibition [%]",Potency
Cc1ccc(S(=O)(=O)NCC(=O)OCC(=O)Nc2ncc(Cl)cc2Cl)cc1,-50.6,–
Clc1ccc(-c2nn3c(-c4cc(-c5ccccc5)n[nH]4)nnc3s2)cc1,-13.4,–
OCCN(CCO)c1ccc(C(c2ccccc2Cl)c2ccc(N(CCO)CCO)cc2Cl)c(Cl)c1,-15.5,–
N#Cc1nc(N(c2ccccc2)c2ccccc2)nc(-n2cccc2)n1,–,2.51 µM (active)
N#Cc1nc(N2CCCC2)nc(N2CCCC2)n1,–,7.08 µM (active)
CSc1nc(N(CCO)CCO)c2sc3nc(-c4ccco4)c4c(c3c2n1)CCC4,–,11.2 µM (active)
N#CN1CCC(NC(=O)c2cccc(C(F)(F)F)c2)CC1,-5.22,–
CCNC(=O)c1ccc2nc(-c3ccccc3)c(-c3ccccc3)nc2c1,-14.3,–
NC(=S)n1[nH]c(-c2ccc([N+](=O)[O-])cc2)c(N=Nc2ccc(O)cc2)c1=O,-8,–
O=C(CNC(=O)C1CCCC1)OC(C(=O)Nc1cc(C(F)(F)F)ccc1Cl)c1ccccc1 (centres undefined),–,7.94 µM (active)
CCOc1ccc(C(=O)COC(=O)CNC(=O)C2CCCCC2)cc1,–,3.16 µM (active)
O=C(COC(=O)CCSc1ccccc1Cl)Nc1ccc(F)cc1F,–,14.1 µM (active)
O=C(CNC(=O)c1ccc(Cl)cc1Cl)OC(C(=O)Nc1cc(C(F)(F)F)ccc1Cl)c1ccccc1 (centres undefined),–,7.08 µM (active)
COc1ccc2[nH]c3c(NCCN4CCCCC4)ncnc3c2c1,–,12.6 µM (active)
N#Cc1nc(Nc2cccc(F)c2)nc(NC2CCCC2)n1,–,0.0794 µM (active)
O=C(COC(=O)CNC(=O)C1CCCCC1)Nc1cc(C(F)(F)F)ccc1Cl,–,2.82 µM (active)
COc1ccc(Nc2nc(C#N)nc(NC3CCCC3)n2)cc1,–,0.447 µM (active)
CC(C)(C)c1ccc(-c2nc(SCC(=O)Nc3ccc(Cl)cc3)[nH]c(=O)c2C#N)cc1,–,12.6 µM (active)
Cc1cc(OCCn2c(CCNC(=O)C3CCCCC3)nc3ccccc32)ccc1Cl,–,1 µM (active)
